Results on 23 molecules are retold here after the supplement of paper PMC4840960.

Assay [1] has as its system E18 rat cortical neuron-glia co-culture. The experiment in a line: fiber score / MBP score (myelination specific beyond OL differentiation) (ratio); higher = more myelination-specific MBP alignment. The following applies: treatment time: 8 days (DIV5-DIV13). The essentials:
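The measure is the ratio of fiber score to MBP score, where fiber score is continuous MBP fiber length per Olig2+ nucleus and MBP score is thresholded MBP area × intensity per Olig2+ nucleus. Primary E18 rat cortical co-cultures received library compounds at 1 or 5 µM in myelination medium from DIV5 to DIV13, then were fixed in 4 % paraformaldehyde and stained for MBP, Olig2 and DAPI before analysis of four 10X fields per well in duplicate wells.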

For assay [2] the test system is unchanged. The experiment in a line: myelination (MBP fiber length per Olig2+ nucleus), % of 1 µM DAPT response (DMSO = 0) (% of DAPT); higher = more myelination, active = 50 or more. The following applies: treatment time: 8 days (DIV5-DIV13). Put shortly: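 The myelination value was the continuous straight MBP fiber length per Olig2+ nucleus, scaled between 0.1 % DMSO (0) and a 1 µM positive control (100). It was measured in primary E18 rat cortical co-cultures treated with library compounds at 1 or 5 µM in myelination medium from DIV5 through DIV13. Cells were fixed in 4 % paraformaldehyde and stained for MBP, Olig2 and DAPI, and four 10X fields per well were imaged in duplicate wells.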

± gives the standard deviation of the averaged measurements.

As for `CC(=O)O[C@]1(C(C)=O)CC[C@H]2[C@@H]3C[C@H](C)C4=CC(=O)CC[C@]4(C)[C@H]3CC[C@@]21C` [Medroxyprogesterone acetate], the “fiber score / MBP score” value in assay [1] (1 µM) was 1.1; in assay [1] (5 µM) it was 0.549. The myelination in assay [2] (1 µM) was 0.776 (inactive); in assay [2] (5 µM), -11.3 (inactive).

In the case of `NC(=O)c1cnccn1` [Pyrazinamide], the “fiber score / MBP score” value in assay [1] (1 µM) is 0.64; in assay [1] (5 µM) it was 0.862. Besides, the myelination in assay [2] (1 µM) was -16.4 (inactive); in assay [2] (5 µM), -9.54 (inactive).

On to `CC(N)C12CC3CC(CC(C3)C1)C2` (configuration not stated) [Rimantadine], for which the “fiber score / MBP score” value in assay [1] (1 µM) amounted to 0.962; in assay [1] (5 µM), 0.737. For the same molecule, the myelination in assay [2] (1 µM) was 28.7 (inactive); in assay [2] (5 µM) it was 62.2.

With `CC(C)NCC(O)COc1ccc(COCCOC(C)C)cc1` (configuration not stated) [Bisoprolol], the “fiber score / MBP score” value amounted to 0.546 in assay [1] (1 µM) and 0.728 in assay [1] (5 µM). Further, the myelination in assay [2] (1 µM) was -58.3 (inactive); in assay [2] (5 µM), -38.2 (inactive).

In the case of `Cc1cccc(C)c1NC(=O)C1CCCCN1C` (configuration not stated) [Mepivacaine], the “fiber score / MBP score” value in assay [1] (1 µM) came out at 0.728; in assay [1] (5 µM) it was 0.864. For the same molecule, the myelination in assay [2] (1 µM) is -12.3 (inactive); in assay [2] (5 µM), -4.33 (inactive).

Consider `CNCCCC12CCC(c3ccccc31)c1ccccc12` [Maprotiline], for which the “fiber score / MBP score” value came to 0.656 in assay [1] (1 µM) and 0.581 in assay [1] (5 µM). For the same molecule, the myelination in assay [2] (1 µM) was -27.8 (inactive); in assay [2] (5 µM), -25.1 (inactive).

For `Cc1cn([C@H]2C=C[C@@H](CO)O2)c(=O)[nH]c1=O` [Stavudine], the “fiber score / MBP score” value in assay [1] (1 µM) turned out to be 0.646 ± 0.15; in assay [1] (5 µM), 0.637 ± 0.27. The myelination in assay [2] (1 µM) was -12.8 (inactive); in assay [2] (5 µM), -8.63 (inactive).

In the case of `COCC1=C(C(=O)OC(C)OC(=O)OC(C)C)N2C(=O)[C@@H](NC(=O)/C(=N\OC)c3csc(N)n3)[C@H]2SC1` (some centres not stated) [Cefpodoxime proxetil], the “fiber score / MBP score” value in assay [1] (1 µM) amounted to 0.721; in assay [1] (5 µM), 0.866. The myelination in assay [2] (1 µM) was -20.2 (inactive); in assay [2] (5 µM), -4.97 (inactive).

Consider `Nc1nnc(-c2cccc(Cl)c2Cl)c(N)n1` [Lamotrigine], for which the “fiber score / MBP score” value is 0.703 in assay [1] (1 µM) and 0.746 in assay [1] (5 µM). Besides, the myelination was -23.5 (inactive) in assay [2] (1 µM) and -15.5 (inactive) in assay [2] (5 µM).

On to `CC[C@@H](CO)NCCN[C@@H](CC)CO` [Ethambutol], for which the “fiber score / MBP score” value was determined as 0.781 in assay [1] (1 µM) and 0.753 in assay [1] (5 µM). For the same molecule, the myelination was -5.28 (inactive) in assay [2] (1 µM) and -6.9 (inactive) in assay [2] (5 µM).

For the molecule `CN(C)C(=O)C(CCN1CCC(O)(c2ccc(Cl)cc2)CC1)(c1ccccc1)c1ccccc1` [Loperamide], the figures for the “fiber score / MBP score” value in assay [1] (1 µM) and in assay [1] (5 µM) were 0.58 and 0.368, respectively. Moreover, the myelination in assay [2] (1 µM) is -10.1 (inactive); in assay [2] (5 µM), -21 (inactive).

Regarding `CC(C)NCC(O)COc1ccc(CC(N)=O)cc1` (configuration not stated) [Atenolol], the “fiber score / MBP score” value was determined as 1.03 in assay [1] (1 µM) and 1.04 in assay [1] (5 µM). The results for the myelination in assay [2] (1 µM) and in assay [2] (5 µM) were 2.66 (inactive) and 7.87 (inactive), respectively.

Turning to `CC(=O)OCC(=O)[C@@]12OC(C)(C)O[C@@H]1C[C@H]1[C@@H]3C[C@H](F)C4=CC(=O)C=C[C@]4(C)[C@@]3(F)[C@@H](O)C[C@@]12C` [Fluocinonide], the “fiber score / MBP score” value in assay [1] (1 µM) was determined as 0.861; in assay [1] (5 µM), 0.291. For the same molecule, the myelination in assay [2] (1 µM) was -38 (inactive); in assay [2] (5 µM) it was -66.2 (inactive).

Regarding `CCC(C)(C)C(=O)O[C@H]1C[C@@H](C)C=C2C=C[C@H](C)[C@H](CC[C@@H]3C[C@@H](O)CC(=O)O3)[C@H]21` [Simvastatin], the “fiber score / MBP score” value in assay [1] (1 µM) came to 1.17; in assay [1] (5 µM), 3.15. Also, the myelination was -17.5 (inactive) in assay [2] (1 µM) and 30 (inactive) in assay [2] (5 µM).

Turning to `O=C(NCCN1CCOCC1)c1ccc(Cl)cc1` [Moclobemide], the entries for the “fiber score / MBP score” value in assay [1] (1 µM) and in assay [1] (5 µM) were 0.601 and 0.881, respectively. Also, the values for the myelination in assay [2] (1 µM) and in assay [2] (5 µM) were -22.1 (inactive) and -5.22 (inactive), respectively.

`O=C1[C@H]2CCCC[C@H]2C(=O)N1CCCCN1CCN(c2nsc3ccccc23)CC1` [Perospirone]: the “fiber score / MBP score” value in assay [1] (1 µM) turned out to be 0.291; in assay [1] (5 µM) it was 0.198. Further, the values for the myelination in assay [2] (1 µM) and in assay [2] (5 µM) were -33.9 (inactive) and -34.5 (inactive), respectively.

Regarding `CN(C)CCC(c1ccc(Cl)cc1)c1ccccn1` (configuration not stated) [Chlorpheniramine], the “fiber score / MBP score” value in assay [1] (1 µM) was determined as 0.721 ± 0.13; in assay [1] (5 µM) it was 0.471 ± 0.094. Further, the myelination in assay [2] (1 µM) was -9.68 (inactive); in assay [2] (5 µM), -17.7 (inactive).

Turning to `COc1ccc(-c2oc3c(CC=C(C)C)c(O[C@@H]4O[C@H](CO)[C@@H](O)[C@H](O)[C@H]4O)cc(O)c3c(=O)c2O[C@@H]2O[C@@H](C)[C@H](O)[C@@H](O)[C@H]2O)cc1` [Icariin], the “fiber score / MBP score” value in assay [1] (1 µM) was found to be 0.673; in assay [1] (5 µM) it was 0.958. For the same molecule, the myelination in assay [2] (1 µM) was -14.4 (inactive); in assay [2] (5 µM), -5.53 (inactive).

For the molecule `CC1=C(CC(=O)O)c2cc(F)ccc2/C1=C\c1ccc([S+](C)[O-])cc1` (configuration not stated) [Sulindac], the “fiber score / MBP score” value in assay [1] (1 µM) worked out at 0.97; in assay [1] (5 µM), 0.594. The results for the myelination in assay [2] (1 µM) and in assay [2] (5 µM) were -5.43 (inactive) and -16.6 (inactive), respectively.

With `CN(C)CCN(Cc1ccccc1)c1ccccn1` [Tripelennamine], the “fiber score / MBP score” value in assay [1] (1 µM) was determined as 0.67; in assay [1] (5 µM), 0.588. The results for the myelination in assay [2] (1 µM) and in assay [2] (5 µM) were -35.6 (inactive) and -33.5 (inactive), respectively.

With `CCCc1nc2c(C)cc(-c3nc4ccccc4n3C)cc2n1Cc1ccc(-c2ccccc2C(=O)O)cc1` [Telmisartan], the “fiber score / MBP score” value in assay [1] (1 µM) was 0.729; in assay [1] (5 µM) it was 0.799. Besides, the values for the myelination in assay [2] (1 µM) and in assay [2] (5 µM) were -7.37 (inactive) and 2.94 (inactive), respectively.

`COc1cc(C(=O)NC2CCCNC2)cc(OC)c1OC` (configuration not stated) [Troxipide]: the “fiber score / MBP score” value in assay [1] (1 µM) stood at 0.692; in assay [1] (5 µM), 0.803. The myelination in assay [2] (1 µM) was -15.3 (inactive); in assay [2] (5 µM), -5 (inactive).

Regarding `O=C(O[C@H]1[C@H](Oc2ccccc2COC(=O)C2(O)C=CCCC2=O)O[C@H](CO)[C@@H](O)[C@@H]1O)c1ccccc1` (some centres not stated) [Tremulacin], the “fiber score / MBP score” value in assay [1] (1 µM) was determined as 0.746; in assay [1] (5 µM), 2.76. Further, the myelination was -11.2 (inactive) in assay [2] (1 µM) and 30.4 (inactive) in assay [2] (5 µM).
